Assay outcomes from PubChem BioAssay.
This is a sample that favours compounds with a hit; in the whole collection about 12% have one here.
BAZ2B inh: inhibitors of human BAZ2B bromodomain; Q9UIF8; AlphaScreen BAZ2B-H3K14Ac peptide displacement; Potency, µM (highest dose often 114 µM), for inactives: at the highest dose activity change, negative = inhibition, hits mostly inhibitors; 4.4% of 360,000 active; AID 504333; also: potency is read from the fitted curve at half-maximal effect; % is scaled to controls: 0 for no effect and ±100 for the full control effect; nearly all actives have a fitted effect of over 60% in size
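AlphaScreen displacement of biotin-H3(5-23)K14Ac peptide (50 nM final) from BAZ2B (50 nM final) in PBS pH 7.4, 0.01% Tween-20; complex preformed 30 min RT, then compounds (top 110 uM) 30 min RT, beads 20 min dark.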
G9a block: G9a (human) methyltransferase inhibition. G9a H3K9 monomethylation, AlphaScreen, 2 h. Potency, µM (series often up to 102 µM), inactives show at the highest dose activity, negative = inhibition, most hits filed as inhibitors. 8.8% of 350,000 active; also: potency is read from the fitted curve at half-maximal effect; % is scaled to controls: 0 for no effect and ±100 for the full control effect; nearly all actives have a fitted effect of over 75% in size
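Quantitative HTS format: methyltransferase activity on a biotin-tagged H3K9 peptide is measured by AlphaScreen, using a rabbit anti-monomethyl-H3K9 antibody with streptavidin donor and anti-IgG acceptor beads. Final levels are 20 nM enzyme, 500 nM peptide, 20 uM SAM; 2 h RT.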
HP1b binding inh: blocks HP1-beta chromodomain binding to methylated histone tails; P83916; AlphaScreen HP1-beta / biotin-H3K9me3 peptide binding; Potency, µM (doses to about 114 µM), for the others: top-dose activity change, negative = inhibition, usual class: inhibitors; 0.56% of 390,000 active; AID 540317; also: potency is read from the fitted curve at half-maximal effect; nearly all actives have a fitted effect of over 70% in size
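Compound inhibition of the preformed complex between 50 nM HP1-beta and 50 nM biotinylated H3K9me3 peptide was read by AlphaScreen. Buffer was PBS pH 7.4 with 0.01% Tween-20. Incubations ran 30 min at room temperature, with 10 ug/mL donor/acceptor beads.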
PI5P4Ka inh: inhibitors of human PI5P4K alpha; P48426; PI5P4Kalpha enzyme, ADP-Glo luminescence, 60 min; hits give low values; max response, %; 1.2% of 330,000 active; AID 652105; active = max response of -50% or lower; inconclusive = between -30% and -50%; inactive = -30% or higher; also: value at the top dose of about 77 µM; % is scaled to controls: 0 for no effect and ±100 for the full control effect
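Compounds were pin-transferred onto PI5P4Kalpha and substrate in HEPES pH 7.4 buffer with EGTA, CHAPS and 5% DMSO. ATP (5 microM final) started the reaction, which ran 60 minutes at room temperature before ADP-Glo detection.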
PLK1 PBD inh: blocks phosphopeptide binding to human PLK1 polo-box domain; P53350; Plk1 PBD binding of FITC phosphopeptide, fluorescence polarization; Potency, µM, for the others: max response, negative = inhibition, hits mostly inhibitors; 2.8% of 360,000 active; also: potency is read from the fitted curve at half-maximal effect; series mostly up to about 57 µM; % is scaled to controls: 0 for no effect and ±100 for the full control effect; nearly all actives have a fitted effect of over 65% in size
JMJD2A Tudor inh: JMJD2A Tudor domain (human) inhibition | O75164 | AlphaScreen JMJD2A-Tudor / H3K4me3 peptide binding | Potency, µM (series often up to 114 µM), for inactives: at the top dose activity change, negative = inhibition, actives largely listed as inhibitors | 4.4% of 390,000 active | AID 504339; also: potency is read from the fitted curve at half-maximal effect; % is scaled to controls: 0 for no effect and ±100 for the full control effect; nearly all actives have a fitted effect of over 50% in size
* marks the source's active call; other numbers are inactive results; ? = inconclusive; nt = not tested or not shown; [ ] = another dose, or the depositor's remark. Unless noted, calls follow the shape of the dose curve; as a rule, active = well fitted curve in the direction sought with a large enough effect; inconclusive = small, poorly fitted or top-dose-only effect, or another doubt; inactive = no such curve, though single readings can be large; an effect the other way counts as inactive or inconclusive.

SMILES | BAZ2B inh | G9a block | HP1b binding inh | PI5P4Ka inh | PLK1 PBD inh | JMJD2A Tudor inh
COc1cccc(OC)c1C(=O)Nc1nnc(-c2cccs2)s1 | -1% | nt | -2% | -16 | 17µM* | -14%
Cc1ccc(-n2c(C)cc(-c3csc(N)n3)c2C)cc1 | 56µM* | 5µM* | ? | ? | -7% | 40µM*
COc1ccc(C2CC(=O)c3c([nH]c(C(=O)OCc4ccccc4)c3C)C2)cc1 (stereo not drawn) | -12% | -16%[59 µM] | 24% | nt | nt | -36%
COCCn1c(-c2ccccc2F)n[nH]c1=S | 22% | ? | 44% | -8 | -7% | 35µM*
COc1ccc(N2CCN(C(=O)C3CC(O)CN3S(=O)(=O)c3ccc([N+](=O)[O-])cc3)CC2)cc1 (stereo not drawn) | -11% | 45µM* | 25% | 3 | -7% | -10%[57.1 µM]
CCN(CCCNC(=O)CCc1nc(-c2ccc(C)cc2)no1)c1cccc(C)c1 | ? | 45µM* | ? | 0 | 24µM* | -26%[11.4 µM]
CC(C)C(c1nnnn1C1CCCCC1)N1CCOCC1 (stereo not drawn) | nt | 24%[59 µM] | 11% | nt | -7% | -13%
COCC(=O)N[C@H]1CC[C@@H](CC(=O)NCc2ccccc2OC)O[C@@H]1CO | nt | nt | nt | 1 | -2% | nt
CCCSc1ncc(Cl)c(C(=O)N2CCN(c3cccc(Cl)c3)CC2)n1 | -7% | 12%[59 µM] | 26% | nt | nt | -3%
CCOc1ccc(NC(=O)CCNS(=O)(=O)c2ccc3c(c2)CCCC(=O)N3)cc1 | 4%[57.1 µM] | -10%[59 µM] | -10% | nt | nt | -12%
COC(=O)C(Cc1c[nH]c2ccccc12)NC(=O)C(C)C (stereo not drawn) | -5% | -5% | 37% | -3 | -2% | 1%
C=CC[C@@H]1/C=C(\C)C[C@H](C)C[C@H](OC)[C@H]2O[C@@](O)(C(=O)C(=O)N3CCCC[C@H]3C(=O)O[C@H](/C(C)=C/[C@@H]3CC[C@@H](O)[C@H](OC)C3)[C@H](C)[C@@H](O)CC1=O)[C@H](C)C[C@@H]2OC | nt | -33%[12.7 µM] | nt | nt | nt | nt
O=C(NC(=S)Nc1cc([N+](=O)[O-])ccc1O)c1ccc2c(c1)OCO2 | ? | ? | ? | -25 | -21% | -34%
COc1cc([N+](=O)[O-])ccc1NC(=O)NNC(=O)CCc1ccccc1 | -20% | -4% | 22% | 1 | 0% | -26%
COc1ccc(-c2nnc(C3CCN(C(=O)c4ccccc4F)CC3)o2)cc1 | ? | 14µM* | -3% | nt | nt | 56µM*
Cc1ccc(NC(=O)COc2ccc3oc4c(c3c2)CCCC4)c(C)c1 | -1% | ? | 51% | nt | nt | -9%
Cc1cccc(C)c1NC(=O)CN(C)S(=O)(=O)c1ccc(-c2ccc(=O)[nH]n2)s1 | -13% | -21% | 34% | -11 | -12% | -11%
CCOC(=O)COn1c(-c2cccc(Cl)c2)nc2ccc([N+](=O)[O-])cc21 | -4% | 50µM* | 45% | 4 | 2% | -8%
COc1ccc(-c2ccc3[nH]c4c(c3c2)CCN2C(=O)[C@@H]([C@H](C)O)[C@@H](N(C)C(=O)Nc3ccc(F)cc3)C[C@@H]42)cc1 | nt | nt | nt | -10 | -14% | nt
COc1ccc(Nc2oc(-c3ccco3)nc2S(=O)(=O)c2ccc(F)cc2)cc1 | ? | 45µM* | -6% | 0 | -6% | ?
COc1ccc(CNC(=O)C2CCN(C(=O)[C@@H]3Cc4ccccc4CN3)CC2)cc1 | -4% | 10% | 21% | -3 | 6µM* | ?
c1cc(-c2nnc(-c3ccncc3)o2)ccn1 | -1% | 0% | 12% | -6 | -7% | -17%
Clc1nc(Nc2ccc(N3CCOCC3)cc2)c2ccccc2n1 | ? | -40% | -7% | 0 | -9% | ?
COc1ccc(NC(=O)c2cnn(-c3ccc(C)cc3)c2-n2cccc2)cc1Cl | -30% | -24%[59 µM] | 3% | nt | nt | -21%
COc1ccccc1/C=N/NC(=O)c1c(-c2ccccc2)noc1C | 28% | 10%[12.7 µM] | 27% | 8 | -2% | -16%
SMILES | BAZ2B inh | G9a block | HP1b binding inh | PI5P4Ka inh | PLK1 PBD inh | JMJD2A Tudor inh
CCCCNS(=O)(=O)c1ccc2nc(-c3cccnc3)cc(C(=O)NCCCOC(C)C)c2c1 | 3% | -6%[59 µM] | 13% | nt | nt | -12%
COc1ccc(OCc2ccc(-c3nc(C#N)c(NCc4ccccc4)o3)o2)cc1 | ? | ? | -20% | nt | nt | ?
CCOC(=O)N1CCN(C(=O)CSc2nc(-c3cccc(C)c3)ns2)CC1 | -5% | 32µM* | -5% | ? | 6.7µM* | 32µM*
Cn1cnnc1SCC(=O)N1N=C2/C(=C/c3ccco3)CCCC2C1c1ccco1 (stereo not drawn) | 56µM* | nt | 8% | -8 | -9% | -24%
COc1ccccc1OCc1n[nH]c(=S)n1Cc1ccccc1 | -10% | 13µM* | 13% | -8 | -9% | 32µM*
Clc1ccc(CN(CCCNc2ncnc(NCCCc3cnc[nH]3)n2)c2ccc(Br)cn2)cc1Cl | nt | nt | nt | nt | nt | 35µM*
O=C(/C=C/c1ccccc1)NCCSCc1ccccc1 | 7% | ? | ? | -14 | 30µM* | ?
O=C1NC(=S)N/C1=C/c1cccn1-c1ccc([N+](=O)[O-])cc1 | ? | ? | 18% | -55* | -12% | -22%
COc1ccc(-c2nc3scc(CCNS(=O)(=O)c4ccc(Oc5ccccc5)cc4)n3n2)cc1OC | -17% | 24%[59 µM] | 14% | nt | nt | -21%
Cc1ccccc1-c1nnc(C2CCN(S(=O)(=O)c3ccc(Cl)cc3)CC2)o1 | -6% | 7.9µM* | 39% | nt | nt | 1%
Cc1cc(NC(=O)c2cccs2)cc(-c2nc3cc(Cl)ccc3o2)c1O | -23% | 10%[59 µM] | 23% | nt | nt | -11%
COC(=O)c1cc(OC)c(OC)cc1NC(=O)CN1C(=O)c2ccccc2C1=O | ? | 2%[59 µM] | 27% | nt | -3% | ?
CC(C)C12CN3CC(C(C)C)(CN(C1)C3c1ccc(Cl)cc1)C2=O (stereo not drawn) | 4% | -4%[59 µM] | 49% | nt | nt | 22%
O=C(Nc1ncccc1O)c1ccc(Oc2ccccc2)cc1 | -1% | 5% | -7% | 0 | 30µM* | ?
COc1ccc(OC)c(S(=O)(=O)N/N=C(/C)c2ccc3c(c2)OCO3)c1 | -13% | 32µM* | 49% | -1 | 2% | -1%
CC(C)Oc1ccc(C(=O)Nc2cc(S(=O)(=O)N3CCOCC3)ccc2N2CCOCC2)cc1 | 7% | -43% | 2% | 17 | -8% | -22%
Cc1noc(C)c1NC(=O)N(C)C[C@@H]1Oc2c(NC(=O)NC(C)C)cccc2C(=O)N([C@@H](C)CO)C[C@@H]1C | nt | nt | 54% | -3 | -8% | -7%
Cc1ccc(C)c(CN2C(=O)c3ccccc3S(=O)(=O)c3ccc(C(=O)Nc4ccccc4C(F)(F)F)cc32)c1 | -21% | -40%[59 µM] | 26% | nt | nt | -16%
Cc1[nH]c2ccccc2c1/C=N/NC(=O)c1cccc([N+](=O)[O-])c1 | -25% | -45% | -10% | 8 | -11% | -1%[11.4 µM]
CNC(=O)CN(C1CCCCC1)S(=O)(=O)c1ccc(OC)c(Cl)c1 | 4% | 50µM* | 9% | -4 | -7% | -6%
COc1cccc(OC)c1OCCCCN1CCCCC1 | 50µM* | 11µM* | -38% | -5 | 5% | 40µM*
